Results taken from PubChem BioAssay (NCI).
Compounds without any hit were thinned out: in the full panel of roughly 83,000, 20% have a hit.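 Assay: single dose, 48 h. Readout: percent growth (0 = no net growth; negative = cell death). Active: <10.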

Experiments:
Experiment in all cases: NCI-60 one-dose screen, 48 h (100 = growth as untreated, 0 = no growth, -100 = all killed)
Conditions in all cases: 10 µM
DU-145 prostate = test system: DU-145 prostate
K-562 leukemia = test system: K-562 leukemia
MALME-3M melanoma = test system: MALME-3M melanoma
MDA-MB-231 breast = test system: MDA-MB-231 breast
RXF 393 renal = test system: RXF 393 renal
SF-268 CNS = test system: SF-268 CNS
SF-295 CNS = test system: SF-295 CNS
SF-539 CNS = test system: SF-539 CNS
UACC-257 melanoma = test system: UACC-257 melanoma
M14 melanoma = test system: M14 melanoma

Measured: growth

Cc1cc(C)c2nc(C)c(C)[n+]([O-])c2c1
inactive: DU-145 prostate 110% | K-562 leukemia 89.2% | MALME-3M melanoma 95.6% | MDA-MB-231 breast 118% | RXF 393 renal 114% | SF-268 CNS 106% | SF-295 CNS 101% | SF-539 CNS 97.2% | UACC-257 melanoma 84.8% | M14 melanoma 102%

C[C@H](NC(=O)[C@@H]1CSSC[C@@H](NC(=O)Cc2nc3ccccc3cc2O)C(=O)NCC(=O)N1C)c1ccccc1
inactive: DU-145 prostate 83.3% | K-562 leukemia 43.9% | MALME-3M melanoma 125% | MDA-MB-231 breast 70.8% | RXF 393 renal 122% | SF-268 CNS 86.6% | SF-295 CNS 104% | SF-539 CNS 79.3% | UACC-257 melanoma 85.4% | M14 melanoma 64.8%

COC(=O)C1(C(=O)OC)C2C(=O)C3C(C21)C3(C(=O)OC(C)(C)C)C(=O)OC(C)(C)C (stereo not given)
inactive: DU-145 prostate 118% | K-562 leukemia 103% | MALME-3M melanoma 115% | MDA-MB-231 breast 121% | RXF 393 renal 105% | SF-268 CNS 111% | SF-295 CNS 103% | SF-539 CNS 115% | UACC-257 melanoma 107% | M14 melanoma 104%

Nc1ccccc1NC(=O)CCCCCCC(=O)Nc1ccc2c(c1)/C(=C/c1ccc[nH]1)C(=O)N2
inactive: DU-145 prostate 28.7% | K-562 leukemia 46.8% | MALME-3M melanoma 20% | MDA-MB-231 breast 55.5% | RXF 393 renal 21.2% | SF-268 CNS 23.3% | SF-295 CNS 49.9% | SF-539 CNS 17% | UACC-257 melanoma 63.5% | M14 melanoma 50.4%

N#C/C(=C/c1cc([N+](=O)[O-])ccc1Cl)C(N)=O
inactive: DU-145 prostate 92.7% | K-562 leukemia 38.8% | MALME-3M melanoma 99% | MDA-MB-231 breast 111% | RXF 393 renal 99.2% | SF-268 CNS 96.4% | SF-295 CNS 98.1% | SF-539 CNS 101% | UACC-257 melanoma 97.8% | M14 melanoma 88.8%

O=C(Nc1ccc(OS(=O)(=O)Cc2ccccc2)cc1)C12CC3CC(CC(C3)C1)C2
inactive: DU-145 prostate 87.4% | K-562 leukemia 13.1% | MALME-3M melanoma 91.8% | MDA-MB-231 breast 78.7% | RXF 393 renal 99% | SF-268 CNS 84.6% | SF-295 CNS 60.3% | SF-539 CNS 86.1% | UACC-257 melanoma 99% | M14 melanoma 77.4%

Cc1ccc2c(c1)-c1cc(C)nn1-c1ccc(C#N)cc1O2
inactive: DU-145 prostate 98.7% | K-562 leukemia 19.7% | MALME-3M melanoma 76.1% | MDA-MB-231 breast 61% | RXF 393 renal 65% | SF-268 CNS 74.4% | SF-295 CNS 67.2% | SF-539 CNS 69.1% | UACC-257 melanoma 78.4% | M14 melanoma 40%

Cc1ccc(-c2cc(C(=O)Nc3ccc(S(=O)(=O)N4CCCCC4)cc3)[nH]n2)c(O)c1
inactive: DU-145 prostate 64.8% | K-562 leukemia 17.9% | MALME-3M melanoma 74% | MDA-MB-231 breast 56.1% | RXF 393 renal 50.7% | SF-268 CNS 69.9% | SF-295 CNS 62.4% | SF-539 CNS 48.8% | UACC-257 melanoma 52% | M14 melanoma 62.2%

O=C(O)CCCCSCCCCC(=O)O
inactive: DU-145 prostate 120% | K-562 leukemia 97.7% | MALME-3M melanoma 101% | MDA-MB-231 breast 107% | RXF 393 renal 111% | SF-268 CNS 107% | SF-295 CNS 99.6% | SF-539 CNS 103% | UACC-257 melanoma 89.7% | M14 melanoma 103%

COc1cc(C2C=C(c3ccc(Cl)c(Cl)c3)N=C3SC(C)=CN32)cc(OC)c1OC (stereo not given)
inactive: DU-145 prostate 80.3% | K-562 leukemia 32.1% | MALME-3M melanoma 82.9% | MDA-MB-231 breast 89% | RXF 393 renal 67.1% | SF-268 CNS 87.8% | SF-295 CNS 75.6% | SF-539 CNS 81% | UACC-257 melanoma 98.8% | M14 melanoma 86.4%

CCOC(=O)[C@@H](Cc1ccccc1)NC(=O)c1[nH]c2ccc(Cl)cc2c(=O)c1C
inactive: DU-145 prostate 113% | K-562 leukemia 86.5% | MALME-3M melanoma 107% | MDA-MB-231 breast 106% | RXF 393 renal 98.5% | SF-268 CNS 99.7% | SF-295 CNS 97.4% | SF-539 CNS 101% | UACC-257 melanoma 81.7% | M14 melanoma 97.1%

CS(=O)(=O)Nc1ccc(OCc2nnc(-c3ccc(Cl)cc3)o2)c(F)c1
inactive: DU-145 prostate 101% | K-562 leukemia 100% | MALME-3M melanoma 111% | MDA-MB-231 breast 85.7% | RXF 393 renal 108% | SF-268 CNS 98.9% | SF-295 CNS 94.1% | SF-539 CNS 85.1% | UACC-257 melanoma 99.6% | M14 melanoma 99.3%
